# Assay results: PubChem BioAssay (EPA / NIEHS)
# Several values for one entry are separate records, joined by “and”; a condition that tells them apart may be missing. Identical values can stand only once. Activity calls are given as the source filed them. The calls were made as follows: active = hit-call score of the fitted dose curve at least 0.9, where 1 is the maximum; inactive = score below 0.9.
# Assay: BSK_SAg_Proliferation: Cell Proliferation Assessment in the BioMAP Diversity Plus: SAg Assay (AID 2283095);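 also: relative cell number as total protein by SRB absorbance in sub-confluent culture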
# Conditions: primary human HUVEC with PBMC
# Procedure, shortened: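 Cells (endothelium plus PBMC, human primary) were dosed with chemical, cultured 96 h, fixed in 10% TCA and stained with 0.1% SRB. Absorbance at 560 nm gave relative protein, fitted bidirectionally relative to DMSO.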
SMILES,outcome,AC50
C=CC(=C)CCC=C(C)C,inactive,
Cc1ccc(S(=O)(=O)O)cc1C,inactive,
CCCN(C1CCN(C(=O)C2CCNCC2)CC1)[C@@H]1CCc2ccc(OC)cc2C1,inactive,
COCCOCCOCCOC,inactive,
CCCCCCCCO,inactive,
CCC(C)(C)C(=O)O[C@H]1C[C@@H](C)C=C2C=C[C@H](C)[C@H](CC[C@@H]3C[C@@H](O)CC(=O)O3)[C@H]21,,6.31 µM (active)
C1N2CN3CN1CN(C2)C3,inactive,
CC(=O)c1ccc2c(c1)[C@H](NC(=O)c1ccc(F)cc1)[C@@H](O)C(C)(C)O2,,4.31 µM (active)
COC(=O)CC(=O)OC,inactive,
O=C(CCCCCCCCc1cccnc1)N1CCC(C=C(c2ccccc2)c2ccccc2)CC1,,6.21 µM (active)
Cn1cnc([N+](=O)[O-])c1Sc1ncnc2nc[nH]c12,,17.3 µM (active) and 7.53 µM (active) and 7.26 µM (active)
O=C1OC(=O)C2C3C=CC(C3)C12 (configuration not stated),inactive,
